Data published in PubChem BioAssay (NCI).
This is part of a sample that, as a whole, favours compounds with a hit. Of some 83,000 tested, about 20% had one in any assay.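 48-hour exposure, single concentration, 96-well plates; percent growth endpoint where 0 means no net growth. Active: below 10.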 Calls of active or inactive are those of the source.

How the values were obtained:
Experiment in all cases: NCI-60 one-dose screen, 48 h (100 = growth as untreated, 0 = no growth, -100 = all killed)
Settings in all cases: 10 µM
SK-MEL-2 melanoma = system: SK-MEL-2 melanoma
EKVX NSCLC = system: EKVX NSCLC
SN12C renal = system: SN12C renal
UO-31 renal = system: UO-31 renal
TK-10 renal = system: TK-10 renal
ACHN renal = system: ACHN renal
CAKI-1 renal = system: CAKI-1 renal
A498 renal = system: A498 renal
CCRF-CEM leukemia = system: CCRF-CEM leukemia
MOLT-4 leukemia = system: MOLT-4 leukemia

Measured: growth

COc1cccc(-c2ccnc(/N=C(\N)Nc3ccc(S(=O)(=O)Nc4nc(C)cc(C)n4)cc3)n2)c1
inactive: SK-MEL-2 melanoma 100% | EKVX NSCLC 92.7% | SN12C renal 100% | UO-31 renal 64.1% | TK-10 renal 111% | ACHN renal 97.3% | CAKI-1 renal 80.4% | A498 renal 114% | CCRF-CEM leukemia 98.5% | MOLT-4 leukemia 101%

O=C(Nc1ccc(I)cc1)Nc1nc2ccc([N+](=O)[O-])cc2s1
active: SK-MEL-2 melanoma -91% | EKVX NSCLC -93% | SN12C renal -97.7% | UO-31 renal -100% | TK-10 renal -92% | ACHN renal -100% | CAKI-1 renal -100% | A498 renal -91.6% | CCRF-CEM leukemia -81.1% | MOLT-4 leukemia -58.1%

O=C(Nc1cccc([N+](=O)[O-])c1)Nc1cccc([N+](=O)[O-])c1
inactive: SK-MEL-2 melanoma 91.1% | EKVX NSCLC 77.1% | SN12C renal 82.4% | UO-31 renal 63.9% | TK-10 renal 84.2% | ACHN renal 84.8% | CAKI-1 renal 83.7% | A498 renal 94.4% | CCRF-CEM leukemia 69.7% | MOLT-4 leukemia 76.4%

CN(C)c1nc(NCCNS(=O)(=O)c2ccc(C(=O)/C=C/c3ccccc3)cc2)nc(Nc2ccc(F)cc2)n1
inactive: SK-MEL-2 melanoma 81% | EKVX NSCLC 29.1% | UO-31 renal 18.2% | TK-10 renal 92.5% | ACHN renal 12.7% | CAKI-1 renal 38.1% | A498 renal 61.1% | CCRF-CEM leukemia 14.8%
active: SN12C renal -89% | MOLT-4 leukemia 8.21%

COc1ccc(C2NC(=S)NC(C)=C2C(=O)OC(C)C)cc1OC (stereo not given)
inactive: SK-MEL-2 melanoma 114% | EKVX NSCLC 97.9% | SN12C renal 101% | UO-31 renal 83.5% | TK-10 renal 106% | ACHN renal 107% | CAKI-1 renal 97.4% | A498 renal 114% | CCRF-CEM leukemia 95.9% | MOLT-4 leukemia 102%

COc1cc(/C=C/C(=O)c2ccc(C(F)(F)F)cc2)ccc1Oc1nc(Nc2ccc(F)cc2)nc(N(C)C)n1
inactive: SK-MEL-2 melanoma 78.4% | EKVX NSCLC 66% | SN12C renal 69.6% | UO-31 renal 50.3% | TK-10 renal 88.5% | ACHN renal 84.2% | CAKI-1 renal 69.6% | A498 renal 94.4% | CCRF-CEM leukemia 64.8% | MOLT-4 leukemia 40.7%

CO[C@@H]1CSS[C@H]1Cn1nc(-c2ccc(Oc3ccccc3)cc2)c2c(N)ncnc21
inactive: SK-MEL-2 melanoma 64.7% | EKVX NSCLC 42.8% | SN12C renal 73.9% | UO-31 renal 27.2% | TK-10 renal 45.5% | ACHN renal 68.2% | CAKI-1 renal 47.6% | A498 renal 67% | CCRF-CEM leukemia 10.7% | MOLT-4 leukemia 14%

O=C1N/C(=N\c2nccs2)S/C1=C\c1cccs1
inactive: SK-MEL-2 melanoma 40.7% | EKVX NSCLC 19% | SN12C renal 45.8% | UO-31 renal 20.8% | TK-10 renal 55.2% | ACHN renal 17.1% | CAKI-1 renal 20.2% | A498 renal 73.2% | CCRF-CEM leukemia 19.1% | MOLT-4 leukemia 17%

O=C1Nc2cc(-c3ccc(NC(=O)c4cccs4)cc3)ccc2/C1=C/c1ccc[nH]1
inactive: SK-MEL-2 melanoma 83.5% | EKVX NSCLC 55.2% | SN12C renal 65.3% | UO-31 renal 82.1% | TK-10 renal 112% | ACHN renal 82% | CAKI-1 renal 89.7% | A498 renal 151% | CCRF-CEM leukemia 41.8% | MOLT-4 leukemia 37.4%

CCOC(=O)C1=C(N)N(c2ccc(C)cc2)C2=C(C(=O)CC(C)(C)C2)C1c1ccccc1OC (stereo not given)
inactive: SK-MEL-2 melanoma 110% | EKVX NSCLC 92.2% | SN12C renal 99.6% | UO-31 renal 78.7% | TK-10 renal 107% | ACHN renal 103% | CAKI-1 renal 97.7% | A498 renal 102% | CCRF-CEM leukemia 99% | MOLT-4 leukemia 106%

CN(C)c1ccc(/C=C/C(=O)c2ccc(NC(=O)CN3C(=O)NC(C)(c4ccccc4)C3=O)cc2)cc1 (stereo not given)
inactive: SK-MEL-2 melanoma 76.5% | EKVX NSCLC 66.4% | SN12C renal 73.4% | UO-31 renal 57.7% | TK-10 renal 97.3% | ACHN renal 59.8% | CAKI-1 renal 66.4% | A498 renal 85.5% | CCRF-CEM leukemia 53.1% | MOLT-4 leukemia 36.6%

Cc1ccc(/C=C/C(=O)c2ccc(NC(=O)CSc3nnc(-c4c[nH]c5ccccc45)n3-c3ccccc3)cc2)cc1
inactive: SK-MEL-2 melanoma 90.5% | EKVX NSCLC 77% | SN12C renal 76.1% | UO-31 renal 55.3% | TK-10 renal 107% | ACHN renal 78.3% | CAKI-1 renal 80.6% | A498 renal 111% | CCRF-CEM leukemia 93.7% | MOLT-4 leukemia 68.3%

Nc1nc(Nc2ccccc2)nn1Cc1c(Cl)cccc1Cl
inactive: SK-MEL-2 melanoma 49.2% | EKVX NSCLC 20.2% | SN12C renal 44.5% | UO-31 renal 11.8% | TK-10 renal 53.8% | ACHN renal 13.9% | CAKI-1 renal 27.9% | CCRF-CEM leukemia 26.5% | MOLT-4 leukemia 18.6%
active: A498 renal -3.12%

O=C(Nc1ccc(Cl)c(C(F)(F)F)c1)c1cncc(C#Cc2cnc3ccc(N4CCOCC4)nn23)c1
inactive: EKVX NSCLC 19.2% | TK-10 renal 23.8% | CCRF-CEM leukemia 37.5%
active: SK-MEL-2 melanoma -33.8% | SN12C renal 6.18% | UO-31 renal -33.6% | ACHN renal -35% | CAKI-1 renal 9.84% | A498 renal -19.3% | MOLT-4 leukemia 0.617%

CC1(c2ccccc2)NC(=O)N(CC(=O)Nc2ccc(C(=O)/C=C/c3ccccc3)cc2)C1=O (stereo not given)
inactive: SK-MEL-2 melanoma 75.3% | EKVX NSCLC 58.2% | SN12C renal 68.7% | UO-31 renal 52.9% | TK-10 renal 92.1% | ACHN renal 60.3% | CAKI-1 renal 61.9% | A498 renal 104% | CCRF-CEM leukemia 35.7% | MOLT-4 leukemia 22.9%

COc1ccc(/C=C/C(=O)c2ccc(NC(=O)CN3C(=O)NC(C)(c4ccccc4)C3=O)cc2)cc1 (stereo not given)
inactive: SK-MEL-2 melanoma 93.4% | EKVX NSCLC 91% | SN12C renal 95.3% | UO-31 renal 56.8% | TK-10 renal 109% | ACHN renal 84.5% | CAKI-1 renal 79% | A498 renal 119% | CCRF-CEM leukemia 78.3% | MOLT-4 leukemia 49.7%

COc1ccc(C(=O)/C=C/c2ccc(Cl)c(C(F)(F)F)c2)cc1S(N)(=O)=O
active: SK-MEL-2 melanoma -83.1% | EKVX NSCLC -98.2% | SN12C renal -100% | UO-31 renal -99.6% | TK-10 renal -96.3% | ACHN renal -100% | CAKI-1 renal -100% | A498 renal -30.3% | CCRF-CEM leukemia 4.6% | MOLT-4 leukemia 8.09%

COc1ccc(NC(=O)CSc2nnc(-c3ccc4nc(-c5ccc(Cl)cc5)[nH]c4c3)o2)cc1
inactive: SK-MEL-2 melanoma 107% | EKVX NSCLC 98.8% | SN12C renal 29.1% | UO-31 renal 63.9% | TK-10 renal 121% | ACHN renal 63.8% | CAKI-1 renal 83.6% | A498 renal 132% | CCRF-CEM leukemia 67.5% | MOLT-4 leukemia 30.4%

OCCCNc1oc(-c2ccccc2)nc1[P+](c1ccccc1)(c1ccccc1)c1ccccc1
inactive: EKVX NSCLC 14.3% | UO-31 renal 69.8% | TK-10 renal 20.9% | ACHN renal 51% | CAKI-1 renal 58.6% | A498 renal 22.5% | CCRF-CEM leukemia 10.5%
active: SK-MEL-2 melanoma -34.1% | SN12C renal -0.273% | MOLT-4 leukemia 6.77%

O=C1Nc2cc(-c3ccc(NC(=O)c4cccc([N+](=O)[O-])c4)cc3)ccc2/C1=C/c1ccc[nH]1
inactive: SK-MEL-2 melanoma 51.4% | EKVX NSCLC 66.5% | SN12C renal 101% | UO-31 renal 67.2% | TK-10 renal 108% | ACHN renal 59.6% | CAKI-1 renal 97.8% | A498 renal 149% | CCRF-CEM leukemia 91.2% | MOLT-4 leukemia 73.8%

CC1(C)CC[C@]2(C(=O)O)CC[C@]3(C)C(=CC[C@@H]4[C@@]5(C)C/C(=C/c6ccncc6)[C@H](O)C(C)(C)[C@@H]5CC[C@]43C)[C@@H]2C1
inactive: SK-MEL-2 melanoma 55.4% | EKVX NSCLC 30.1% | SN12C renal 55% | UO-31 renal 32.9% | TK-10 renal 46.9% | ACHN renal 25.7% | A498 renal 65% | CCRF-CEM leukemia 21%

CN(C)c1cccc2c(S(=O)(=O)Nc3cccc(-c4csc(NC(=O)CCCCCN5CCN(c6cc7c(cc6F)C(=O)N(C6CCC(=O)NC6=O)C7=O)CC5)n4)c3)cccc12 (stereo not given)
inactive: SK-MEL-2 melanoma 108% | EKVX NSCLC 80.8% | SN12C renal 85.8% | UO-31 renal 70% | TK-10 renal 97.4% | ACHN renal 97.8% | A498 renal 95.7% | CCRF-CEM leukemia 66.3%

O=C(c1ccc(Cl)cc1)C1[C@H](c2ccc(Br)cc2)[C@@H](c2ccccc2)NC12C(=O)Nc1ccccc12 (stereo not given in full)
active: SK-MEL-2 melanoma -62.7% | EKVX NSCLC 4.42% | SN12C renal -78.1% | UO-31 renal 2.46% | ACHN renal -5.73% | CAKI-1 renal 0.681% | A498 renal -23.5% | CCRF-CEM leukemia -0.656% | MOLT-4 leukemia -22.7%
inactive: TK-10 renal 14.5%

CC(=O)Nc1ccc(-c2cn(-c3cccc(C(=O)Nc4cccc(OC(F)(F)F)c4)c3)nn2)cn1
inactive: SK-MEL-2 melanoma 95.4% | EKVX NSCLC 105% | SN12C renal 114% | UO-31 renal 131% | TK-10 renal 111% | ACHN renal 101% | CAKI-1 renal 94.5% | A498 renal 178% | CCRF-CEM leukemia 98.1% | MOLT-4 leukemia 109%

Cc1ccc(-c2nc(Nc3ccc(C)c(S(N)(=O)=O)c3)c3ccccc3n2)cc1
inactive: SK-MEL-2 melanoma 118% | EKVX NSCLC 81.1% | SN12C renal 69% | UO-31 renal 85.9% | TK-10 renal 120% | ACHN renal 64.1% | CAKI-1 renal 91% | A498 renal 106% | CCRF-CEM leukemia 85.1% | MOLT-4 leukemia 71.5%

O=C(NC(=S)N1CCN(c2ncnc3c2cnn3-c2ccccc2)CC1)c1ccc(Cl)cc1
inactive: SK-MEL-2 melanoma 88.8% | EKVX NSCLC 62.7% | SN12C renal 28.3% | UO-31 renal 40% | TK-10 renal 109% | ACHN renal 24.5% | CAKI-1 renal 27.7% | A498 renal 68.4% | MOLT-4 leukemia 81.6%

Cc1ccc(-c2nc(Nc3ccc(S(N)(=O)=O)cc3)c3ccccc3n2)cc1
inactive: SK-MEL-2 melanoma 99.9% | EKVX NSCLC 65.9% | SN12C renal 68.7% | UO-31 renal 54.5% | TK-10 renal 104% | ACHN renal 42.8% | CAKI-1 renal 36.5% | A498 renal 61.3% | CCRF-CEM leukemia 25.7% | MOLT-4 leukemia 11.2%
